Laboratory results from PubChem BioAssay (Tox21).
Values joined by “and” are separate entries in the source; they are usually repeats but may differ in a detail not shown here. Equal values may be shown once. Results filed as inconclusive are left out. Some compounds were tested as several samples or in several runs, with calls that do not always agree. Active and inactive are the calls of the source. Unless noted, calls come from the whole dose curve; as a rule, active = well fitted curve in the direction sought with a large enough effect in the repeat runs; inconclusive = weak or mixed curves; inactive = no such curve, though single readings can be large; an effect the other way counts as inactive or inconclusive.

Legend:
[1] = A CellTox Green Cytotoxicity Assay to monitor cytotoxicity in HepG2 cells - 8 hour (AID 1224890); note: nearly all actives have a fitted effect of over 45% in size; note: potency is the fitted concentration of half-maximal effect
Method in brief: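 Nonlytic assay: viable cells exclude the dye, so fluorescence scales with cell death. HepG2 at 600 cells/well, compounds added after 5 h, signal read across 40 h.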

[2] = qHTS assay to identify small molecule antagonists of the estrogen receptor alpha (ER-alpha) signaling pathway using the BG1 cell line in the presence of 0.1 nM 17-beta-estradiol - cell viability counter screen (AID 1259241); note: nearly all actives have a fitted effect of over 40% in size
Method in brief: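 In this screen, hormone-deprived VM7Luc4E2 cells were seeded at 4,000 per well, dosed with compound and 0.1 nM estradiol final, and incubated 22 hr at 37C and 5% CO2; fluorogenic live-cell protease signal reported viability.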

[3] = qHTS assay to identify small molecule phospholipidosis (PLD) inducers (AID 1259344; active = well fitted curve in the direction sought with a large enough effect; an effect the other way counts as inactive or inconclusive)
Method in brief: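 Phospholipidosis is scored by imaging LipidTOX-stained pits in HepG2 cells exposed to compound for 24 h at 37 C; pit counts and integrated intensities per well and per cell serve as outputs.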

[4] = qHTS assay to identify small molecule HDAC inhibitors (AID 1259364); note: potency is the fitted concentration of half-maximal effect;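 note: wild-type HCT-116 cells with endogenous class I/II HDAC activity; nearly all actives have a fitted effect of over 45% in size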
Method in brief: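 Relative class I and II HDAC activity is taken from the luminogenic signal in HCT-116 cells, with compound exposure 2 hr and reagent development 30 min at room temperature.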

[5] = qHTS assay to identify small molecule HDAC inhibitors - cell viability counter screen (AID 1259365); note: series mostly up to about 92 µM; nearly all actives have a fitted effect of over 50% in size
Method in brief: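 Measured quantity is CellTiter-Glo luminescence from wild-type HCT-116 cells after compound incubation of 2hr at 37C, 5% CO2; reagent developed 30min at room temperature.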

[6] = qHTS assay to identify small molecule agonists of the sonic hedgehog signaling (Shh) pathway - cell viability counter screen (AID 1259366); note: nearly all actives have a fitted effect of over 50% in size; note: potency is the fitted concentration of half-maximal effect
Method in brief: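 In quantitative high-throughput format, 3T3 Gli1-Luc cells were exposed to compounds for 24hr and multiplexed for viability using CellTiter-Fluor, incubated 1hr at 37C before the fluorescence read.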

[7] = qHTS assay to identify small molecule antagonists of the sonic hedgehog signaling (Shh) pathway - cell viability counter screen (AID 1259367); note: nearly all actives have a fitted effect of over 55% in size; note: potency is the fitted concentration of half-maximal effect
Method in brief: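 Cells: 3T3 Gli1-Luc, 2,000/well, 4 hr pre-incubation. Compounds in DMSO, then conditioned medium. Incubation 24 hr, 37C, 5% CO2. CellTiter-Fluor at 23 hr, 1 hr, fluorescence.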

[8] = qHTS assay to identify small molecule agonists of the sonic hedgehog signaling (Shh) pathway (AID 1259368; calls by dose curve;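 note: NIH/3T3-derived 3T3Gli1-Luc cells carrying a stable Gli1-driven firefly luciferase reporter; series mostly up to about 92 µM; nearly all actives have a fitted effect of over 15% in size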)
Method in brief: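 Mouse fibroblast (NIH/3T3) reporter cells with stably integrated Gli1-Luc were treated 24 hr with compound; firefly luciferase luminescence served as the read-out.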

[9] = qHTS assay to identify small molecule agonists of the androgen receptor (AR) signaling pathway in the presence of an antagonist - cell viability counter screen (AID 1259379); note: nearly all actives have a fitted effect of over 25% in size; note: potency is the fitted concentration of half-maximal effect
Method in brief: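 A CellTiter-Fluor read-out measured viability of MDA-kb2 reporter cells (MMTV promoter with AR and GR response elements). Treatment: nilutamide 3.0uM final with compounds at 15 concentrations, 16 hr, 37C, 0% CO2.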

[10] = qHTS assay to identify small molecule agonists of the estrogen receptor beta (ER-beta) signaling pathway - cell viability counter screen (AID 1259380); note: nearly all actives have a fitted effect of over 30% in size; note: potency is the fitted concentration of half-maximal effect
Method in brief: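 Cells used were ER-beta-UAS-bla HEK293T in medium with 2% charcoal-stripped FBS. They were treated for 16 hr at 37C. Viability came from CellTiter-Glo luminescence.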

[11] = qHTS assay to identify small molecule antagonists of the estrogen receptor beta (ER-beta) signaling pathway - cell viability counter screen (AID 1259382); note: nearly all actives have a fitted effect of over 55% in size; note: potency is the fitted concentration of half-maximal effect
Method in brief: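 Agonist-stimulated (1nM E2) ER-beta-UAS-bla HEK293T cells are incubated with library compounds for 16 hr at 37C. Cell viability is then assessed in the reporter-assay wells by adding CellTiter-Glo and reading luminescence after 30 min.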

[12] = biological target: Estrogen receptor (Homo sapiens) (UniProt P03372); test: qHTS assay to identify small molecule antagonists of the estrogen receptor alpha (ER-alpha) signaling pathway using the BG1 cell line in the presence of 0.1 nM 17-beta-estradiol (AID 1259244); note: nearly all actives have a fitted effect of over 50% in size
Method in brief: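 VM7Luc4E2; 4xERE-luciferase; 0.1 nM E2 final; 22 h co-incubation, 37C; ONE-Glo luminescence after 30 min at room temperature.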

[13] = biological target: Estrogen receptor (Homo sapiens) (UniProt P03372); test: qHTS assay to identify small molecule agonists of the estrogen receptor alpha (ER-alpha) signaling pathway in the presence of an antagonist (AID 1259383; calls by dose curve; note: top concentration of the series differs between compounds; nearly all actives have a fitted effect of over 15% in size)
Method in brief: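 Using VM7Luc4E2 cells seeded 24hr before treatment, antagonist ICI-182,780 (10.0nM final) was added, followed by compounds at 15 concentrations. Plates incubated 22hr; ONE-Glo luminescence quantified reporter activity.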

[14] = qHTS assay to identify small molecule agonists or antagonists of the thyroid stimulating hormone receptor (TSHR) signaling pathway - wild type cell line counter screen (AID 1259384; calls by dose curve)
Method in brief: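 Counter screen in untransfected Hek293: compounds (15-point titration, triplicate) plus phosphodiesterase inhibitor Ro20-1724 added after 18 h plating; 30 min RT. Intracellular cAMP via competitive d2/cryptate immunoassay, 1 h incubation.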

[15] = qHTS assay to identify small molecule antagonists of the sonic hedgehog signaling (Shh) pathway (AID 1259369; calls by dose curve; note: nearly all actives have a fitted effect of over 45% in size; note: potency is the fitted concentration of half-maximal effect)
Method in brief: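 Conditioned medium drives Shh signalling in 3T3Gli1-Luc cells; compounds in DMSO co-applied, 24hr at 37 C, then luciferase luminescence.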

[16] = biological target: Estrogen receptor beta (Homo sapiens) (UniProt Q92731); test: qHTS assay to identify small molecule agonists of the estrogen receptor beta (ER-beta) signaling pathway (AID 1259377; active = well fitted activation curve with a large enough effect in the signal ratio in the repeat runs, not every such curve was filed as active; the % refers to the signal ratio)
Method in brief: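 Reporter cells (HEK293T, ER-beta-UAS-bla) receive compounds or DMSO after a 6 hr pre-incubation. They then incubate 16 hr at 37C/5% CO2, and fluorescence from LiveBLAzer B/G substrate is measured after 2 hours at room temperature.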

[17] = biological target: Estrogen receptor beta (Homo sapiens) (UniProt Q92731); test: qHTS assay to identify small molecule antagonists of the estrogen receptor beta (ER-beta) signaling pathway (AID 1259378; active = well fitted inhibition curve with a large enough effect in the signal ratio in the repeat runs, not every such curve was filed as active; the % refers to the signal ratio; note: potency is the fitted concentration of half-maximal effect)
Method in brief: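 Antagonist mode: compounds added to beta-lactamase reporter HEK293T ER-beta-UAS cells stimulated with E2 (1nM final), 16 hr at 37C. LiveBLAzer B/G FRET substrate, 2 hours room temperature, fluorescence read-out.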

[18] = qHTS assay to identify small molecule antagonists of the androgen receptor (AR) signaling pathway using the MDA cell line in the presence of 0.5 nM R1881 - cell viability counter screen (AID 1259242); note: nearly all actives have a fitted effect of over 45% in size; note: potency is the fitted concentration of half-maximal effect
Method in brief: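 R1881 at 0.5 nM final stimulated MDA-kb2 cells during 16 hr compound treatment at 37C. Cytotoxicity read: CellTiter-Fluor fluorescence after 30 min.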

Measured: Potency

Estrogen receptor beta (Homo sapiens), sequence (Q92731 whole entry, looked up): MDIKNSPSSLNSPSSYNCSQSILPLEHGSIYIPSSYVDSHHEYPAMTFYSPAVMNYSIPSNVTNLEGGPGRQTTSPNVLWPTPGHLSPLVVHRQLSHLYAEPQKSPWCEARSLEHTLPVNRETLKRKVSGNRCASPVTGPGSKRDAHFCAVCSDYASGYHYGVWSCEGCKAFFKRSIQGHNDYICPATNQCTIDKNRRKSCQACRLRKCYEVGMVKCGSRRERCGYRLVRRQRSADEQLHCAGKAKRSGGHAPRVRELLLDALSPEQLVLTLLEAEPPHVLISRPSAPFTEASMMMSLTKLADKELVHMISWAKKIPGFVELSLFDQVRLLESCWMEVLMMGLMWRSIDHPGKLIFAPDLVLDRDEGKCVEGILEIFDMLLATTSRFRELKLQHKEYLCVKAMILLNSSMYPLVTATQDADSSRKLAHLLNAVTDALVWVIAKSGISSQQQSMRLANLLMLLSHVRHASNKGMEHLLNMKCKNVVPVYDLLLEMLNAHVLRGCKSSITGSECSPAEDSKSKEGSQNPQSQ
Estrogen receptor (Homo sapiens), sequence (P03372 whole entry, looked up): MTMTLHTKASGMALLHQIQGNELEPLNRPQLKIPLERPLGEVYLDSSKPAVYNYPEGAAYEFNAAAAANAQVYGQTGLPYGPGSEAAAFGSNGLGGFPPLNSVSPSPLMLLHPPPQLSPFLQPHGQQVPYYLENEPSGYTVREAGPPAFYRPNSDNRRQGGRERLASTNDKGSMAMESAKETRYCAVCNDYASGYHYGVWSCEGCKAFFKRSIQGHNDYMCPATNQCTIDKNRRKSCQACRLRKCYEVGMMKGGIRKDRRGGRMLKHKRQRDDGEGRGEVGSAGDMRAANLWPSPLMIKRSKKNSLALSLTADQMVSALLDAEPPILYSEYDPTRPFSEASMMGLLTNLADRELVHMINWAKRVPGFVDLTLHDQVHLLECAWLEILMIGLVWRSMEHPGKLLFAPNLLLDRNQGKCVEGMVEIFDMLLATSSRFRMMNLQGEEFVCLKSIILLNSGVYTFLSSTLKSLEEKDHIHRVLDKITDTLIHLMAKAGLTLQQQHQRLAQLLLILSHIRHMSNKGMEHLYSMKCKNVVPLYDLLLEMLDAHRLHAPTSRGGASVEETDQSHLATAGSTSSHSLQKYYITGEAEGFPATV

CC(C)n1c(/C=C/[C@@H](O)C[C@@H](O)CC(=O)O)c(-c2ccc(F)cc2)c2ccccc21
inactive: [1] | [2] | [3] | [4] | [5] | [6] | [7] | [8] | [9]
active: [10] 13.7 µM and 4.73 µM | [11] 15.4 µM

C=C(C)C(=O)OCCCCCC
inactive: [1] | [2] | [12] | [4] | [5] | [6] | [7] | [8] | [9] | [10] | [11] | [13] | [14]

OCC#CCO
inactive: [1] | [2] | [4] | [5] | [6] | [7] | [8] | [15] | [16] | [17] | [9] | [10] | [11] | [14]

CS(=O)(=O)c1ccc([C@@H](O)[C@@H](CO)NC(=O)C(Cl)Cl)cc1
inactive: [1] | [2] | [12] | [3] | [4] | [5] | [6] | [7] | [8] | [15] | [9] | [10] | [11] | [13]

O=C(Oc1ccccc1)c1ccc(O)cc1
active: [4] 21.8 µM and 21.7 µM | [17] 48.9 µM
inactive: [1] | [2] | [5] | [6] | [7] | [8] | [15] | [9] | [10] | [11] | [14]

CCCCCC/C=C/CCCCCCCC(=O)O
inactive: [1] | [2] | [12] | [4] | [5] | [6] | [7] | [8] | [15] | [16] | [17] | [9] | [10] | [11] | [13] | [14]

O=C1N=C(O)CN1/N=C/c1ccc(-c2ccc([N+](=O)[O-])cc2)o1
inactive: [1] | [3] | [4] | [5] | [8] | [10] | [11] | [14]
active: [9] 30.6 µM and 23.7 µM

Nc1c(S(=O)(=O)O)cc(Br)c2c1C(=O)c1ccccc1C2=O
inactive: [1] | [12] | [4] | [5] | [8] | [15] | [16] | [17] | [10] | [11] | [13] | [14]
active: [9] 27.3 µM
inactive and 30.6 µM (active): [6]
inactive and 24.3 µM (active): [18]
inactive and 27.3 µM (active): [7]

NS(=O)(=O)c1cc2c(cc1Cl)NC=NS2(=O)=O
inactive: [1] | [2] | [12] | [3] | [4] | [5] | [6] | [7] | [8] | [16] | [17] | [9] | [10] | [11] | [13] | [14]

COC(=O)Nc1nc2ccc(Sc3ccccc3)cc2[nH]1
active: [7] 8.63 µM | [15] 1.93 µM and 2.66 µM
inactive: [1] | [2] | [3] | [4] | [5] | [6] | [8] | [9] | [10] | [11] | [14]

CCCCCCC(C)(C)S
inactive: [1] | [2] | [4] | [5] | [6] | [7] | [8] | [16] | [17] | [9] | [10] | [11] | [14]

CCCCC(CC)COC(=O)CCCCCCCC(=O)OCC(CC)CCCC (stereo not drawn)
active: [10] 15.4 µM
12.2 µM (active) and inactive: [17]
15.4 µM (active) and inactive: [15]
30.6 µM (active) and inactive: [11]
8.63 µM (active) and inactive: [9]
inactive: [18] | [4] | [5] | [6] | [7] | [8] | [16] | [14]
54.9 µM (active) and inactive: [1]

O=[N+]([O-])C(CO)(CO)CO
inactive: [1] | [2] | [12] | [4] | [5] | [8] | [16] | [17] | [9] | [10] | [11] | [13] | [14]
active: [6] 30.2 µM and 48.6 µM | [15] 151 nM
214 nM (active) and inactive: [7]
